Source: PubChem BioAssay
SMN2 splice up – increases expression of the SMN2 splice variant. actives 2.8% (n = 210,000). HEK293 SMN2-luciferase splicing reporter, luminescence, 30-36 h. Potency, µM (series often up to 46.1 µM), without a hit: top-dose activity change, positive = activation, hits mostly activators. AID 1458; note: % of control where 0% means no effect; nearly all actives have a fitted effect of over 55% in size
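qHTS luciferase splicing reporter: luminescence rises when SMN2 exon 7 is included in transfected HEK293 cells. Compound exposure lasted 30-36 h at 37C, with 4.5 mM final sodium butyrate as control, followed by a ONE-Glo read.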
Luc counter – Kinase-Glo luciferase inhibition (counter-screen) | Kinase-Glo luciferase, ATP luminescence, 8 min | Q27757 | actives 0.28% (n = 200,000) | Potency, µM (series often up to 38.3 µM), for inactives: at the highest dose activity change, negative = inhibition, hits mostly inhibitors; note: % is set by controls: 0 for no effect and ±100 for the full control effect; nearly all actives have a fitted effect of over 60% in size
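Compound is pinned into ATP-containing buffer (10 uM ATP, imidazole pH 7.2, 7 mM MgCl2). Kinase-Glo luciferase reagent is then added. Light output is recorded following an 8-min room-temperature incubation.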
FLuc counter – firefly luciferase modulation, counter-screen for miR-21 project; purified FLuc, Km substrates, luminescence inhibition; Potency, µM (titrated, usually from 57.5 µM), inactives show at the highest dose activity change, negative = inhibition, most hits filed as inhibitors; actives 6.9% (n = 360,000); AID 588342;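 note: plate controls were vehicle for no effect and reference inhibitor for full effect; nearly all actives have a fitted effect of over 55% in size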
Target sequence (P08659 whole entry, looked up): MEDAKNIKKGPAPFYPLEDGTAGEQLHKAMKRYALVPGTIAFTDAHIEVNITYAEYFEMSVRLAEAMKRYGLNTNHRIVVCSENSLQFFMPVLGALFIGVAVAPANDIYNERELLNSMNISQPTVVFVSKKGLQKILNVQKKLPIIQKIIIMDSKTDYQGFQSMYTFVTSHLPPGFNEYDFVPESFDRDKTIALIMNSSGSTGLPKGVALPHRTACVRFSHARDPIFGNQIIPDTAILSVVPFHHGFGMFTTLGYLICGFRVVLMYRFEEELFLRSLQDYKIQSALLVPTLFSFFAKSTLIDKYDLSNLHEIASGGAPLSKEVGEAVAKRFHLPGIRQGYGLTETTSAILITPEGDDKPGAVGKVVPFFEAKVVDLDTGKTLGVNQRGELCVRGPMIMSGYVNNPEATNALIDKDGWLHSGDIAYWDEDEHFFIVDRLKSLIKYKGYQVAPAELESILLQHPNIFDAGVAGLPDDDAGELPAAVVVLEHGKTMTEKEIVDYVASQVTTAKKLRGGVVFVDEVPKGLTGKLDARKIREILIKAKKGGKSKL
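Biochemical qHTS of compounds, final roughly 60 µM downward over six points, against 10 nM purified firefly luciferase using Km concentrations of substrates (10 uM D-luciferin, 10 uM ATP) in Tris acetate pH 7.5 buffer; luminescence output.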
ELG1 genotox – inducers of genotoxicity in HEK293T ELG1-luciferase cells | HEK293T ELG1-luciferase reporter, luminescence, 16 h | Potency, µM (doses to about 46 µM), without a hit: top-dose activity change, positive = activation, hits mostly activators | actives 1.3% (n = 330,000) | AID 504466; note: % of control where 0% means no effect; nearly all actives have a fitted effect of over 60% in size
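DMSO vehicle served as control against compound-treated ELG1-luciferase HEK293T cells; exposure lasted 16 hr at 37 °C and 5% CO2, followed by ONE-Glo luminescence detection after 30 min.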
NPC1 promoter act – NPC1 promoter activation; Potency, µM (doses to about 9.22 µM), without a hit: top-dose activation, most hits filed as activators; Huh7 NPC1 promoter luciferase reporter, 24 h; actives 2.4% (n = 320,000); note: % of control where 0% means no effect; nearly all actives have a fitted effect of over 60% in size
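Luciferase expression driven by the NPC1 promoter was measured in stably transfected Huh7 cells after a 24 h compound incubation, using a luciferase reagent and a luminescence read.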
Rab9 promoter act – activators of Rab9 promoter. Huh7 Rab9 promoter-luciferase reporter, luminescence, 24 h. Potency, µM (titrated, usually from 9.22 µM), for the others: top-dose activation, negative = inhibition, usual class: activators. actives 2.8% (n = 320,000). AID 485297; note: % of control where 0% means no effect; nearly all actives have a fitted effect of over 60% in size
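Huh7 cells stably carrying Rab9 promoter–luciferase reporter, plated 1500 cells/well, compound added after 2 h and incubated 24 h at 37 °C; luciferase luminescence then read after 10 min with detection reagent.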
* = called active by the depositor; ? = inconclusive; nt = no result shown; [ ] = another dose, or the depositor's remark. The list is not random: actives were taken first. Their share in the collection is about 7.5%. Calls come from the whole dose curve; as a rule, active = well fitted curve in the direction sought with a large enough effect; inconclusive = small, poorly fitted or top-dose-only effect, or another doubt; inactive = no such curve, though single readings can be large; an effect the other way counts as inactive or inconclusive. Potency is the fitted concentration of half-maximal effect.

SMILES	SMN2 splice up	Luc counter	FLuc counter	ELG1 genotox	NPC1 promoter act	Rab9 promoter act
CCOC(=O)C1(Cc2ccccc2Cl)CCN(C(=O)CCn2ccnc2C)CC1	nt	-1.2%	19µM*	5.1%	21.6%	?
O=c1oc2c(CN3CCOCC3)c(O)ccc2c2c1CCCC2	-15.3%	-4.6%	0.2%	-14.0%	23.3%	-2.0%
COC(=O)[C@H](COC(C)(C)C)NC(=O)O[C@@H]1C(=O)c2ccc(OC)cc2O[C@H]1c1ccc2c(c1)OCO2	-4.7%	-2.1%	nt	nt	nt	nt
COc1cccc(-c2nn(C)c3sc(C(=O)NCc4ccc(OC)cc4OC)cc23)c1	-14.5%	nt	-9.2%	nt	nt	nt
CCOc1ccc(NC(=O)CC2C(=O)N(c3ccccc3)C(=O)N2CCc2ccc(OC)cc2)cc1 (stereo not drawn)	4.2%	nt	0.7%	nt	nt	nt
Clc1ccccc1Cn1nnc(-c2ccccc2)n1	?	1.5%	21.3µM*	?	26.7%	?
c1ccc(-c2cn3c(n2)CCC3)cc1	0.7%	-5.0%	-5.4%	15.6%	0.2%	0.3%
Cc1nc(-c2noc(-c3ccccc3Cl)n2)c(C(F)(F)F)o1	nt	nt	15.1µM*	17.7%	?	28.8%
COc1ccc(NC(=O)CC2C(=O)N(c3ccc(F)cc3)C(=O)N2Cc2cccnc2)cc1 (stereo not drawn)	nt	nt	6.5%	nt	nt	nt
Cc1csc(SCc2nnc(-c3ccc(Cl)cc3)o2)n1	?	0.5%	7.57µM*	10.3µM*	2.82µM*	2.82µM*
COC(=O)c1cc(NC(=O)Nc2cccc(Cl)c2)ccc1Cl	-6.8%	-0.1%	30.1µM*	-10.3%	11.6%	8.6%
CCN1CCN(c2cc(C)c3cc(NC(=O)c4cc(OC)cc(OC)c4)ccc3n2)CC1	15.1%	nt	16.9µM*	?	26.1%	28.3%
O=C(Nc1ccc(C#Cc2ccccc2)cc1)C1CC1	3.55µM*	0.9%	5.36µM*	?	2.51µM*	1.41µM*
Cn1c(=O)c2sccc2n2c(CCC(=O)NCc3ccccc3)nnc12	25.9%	nt	1.7%	nt	nt	nt
Cc1c(C(=O)N(Cc2ccccc2F)C2CCS(=O)(=O)C2)oc2ccccc12 (stereo not drawn)	-10.7%	nt	1.2%	nt	nt	nt
CCC(=O)NC1=C(NC(C)c2ccccc2)C(=O)c2ccccc2C1=O (stereo not drawn)	-11.8%	-1.0%	-3.3%	-2.9%	3.3%	-1.1%
Cc1cc(C)cc(NC(=O)c2oc3ccc4c(c3c2C)C(=O)CC(C)(C)O4)c1	nt	nt	0.757µM*	nt	nt	nt
Cc1cc(C)n(C(C)CC(=O)Nc2cccc(C(F)(F)F)c2)n1 (stereo not drawn)	nt	nt	-6.2%	nt	nt	nt
O=C(Nc1ccc(N2CCOCC2)c(Cl)c1)c1cc2ccccc2o1	27.4%	-4.6%	8.49µM*	-11.3%	3.55µM*	3.16µM*
C/C(=N\NC(=O)c1cc(O)ccc1O)c1cccc(NC(=O)c2cccc(Cl)c2)c1	nt	nt	8.49µM*	7.0%	0.7%	3.7%
COC(=O)c1sc(-c2ccc(Cl)cc2)cc1NC(=O)c1ccccc1C(=O)O	nt	nt	21.3µM*	0.3%	-1.0%	-1.3%
O=C(c1cc(-c2ccc(F)cc2)on1)N1CCCC1	nt	nt	2.69µM*	?	0.794µM*	0.631µM*
C=C(C)CNC(=S)Nc1nc2c(cc1C(=O)OCC)CCCC2	4.47µM*	-1.3%	13.5µM*	?	?	?
Cc1ccc([N+](=O)[O-])cc1NC(=S)NCCc1ccccc1	nt	nt	-0.1%	-5.6%	-3.0%	-1.7%
COc1ccc(/C=N/Nc2cc(C)nc3ccc(Br)cc23)cc1	nt	nt	21.3µM*	-6.4%	-0.4%	-4.1%[1.84 µM]
SMILES	SMN2 splice up	Luc counter	FLuc counter	ELG1 genotox	NPC1 promoter act	Rab9 promoter act
NS(=O)(=O)c1cccc(NC(=O)Nc2ccc(Cl)cc2)c1	nt	nt	7.57µM*	6.4%	29.7%	17.8%
CC[N+](CC)(CC)CC(=O)Nc1ccc(SC(F)F)cc1	1.0%	-0.6%	-2.1%	-1.3%	-7.0%	0.1%
O=C(Nc1cccc(Cl)c1)Nc1cccc(Cl)c1	-12.3%	-2.5%	?	-2.7%	12.8%	10.7%
COc1ccc(C(=O)Nc2nc(-c3cccs3)c(NC(C)=O)s2)cc1	-0.5%	6.5%	-3.0%	15.6%	-1.7%	24.1%
Cc1cc(C)c(NC(=O)Cc2ccc(-n3c(C)nc4cccnc43)cc2)c(C)c1	nt	nt	-7.3%	nt	nt	nt
O=C(Nc1ccc2nsnc2c1)NC1CCCCC1	?	18.5%	6.75µM*	?	2.24µM*	1.41µM*
COc1ccccc1/C=C/C=N/NC(=O)c1cc(-c2ccco2)[nH]n1	nt	nt	16.9µM*	-4.9%	-2.7%	-0.3%
